Screening results: PubChem BioAssay, National Center for Advancing Translational Sciences (NCATS)
This is a sample that favours compounds with a hit; in the whole collection about 18% have one here.
LDHA block – blocks human lactate dehydrogenase A | activity change, % (values are at about 110 or 230 µM) | 0.15% of 480,000 active | purified LDHA, NADH/diaphorase-resazurin fluorescence; active compounds read low; in the data active = activity change below about -30%; inconclusive = mostly about -25% to -30%
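Enzyme activity of human lactate dehydrogenase 5 (2 nM; 0.06 mM NADH, 0.2 mM pyruvate, 5 min, RT) is measured via a resazurin/diaphorase fluorescence readout of residual NADH.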
DT40 TDP1 no CPT – qHTS for Inhibitors of human tyrosyl-DNA phosphodiesterase 1 (TDP1): qHTS in cells in absence of CPT. Potency, µM (doses to about 46.2 µM), hits mostly inhibitors. 15% of 420,000 active. DT40 Tdp1-/- hTDP1 cells, no CPT, ATP luminescence, 48 h; note: nearly all actives have a fitted effect of over 55% in size
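Seeded 400 DT40-hTDP1 cells/well (vehicle DMSO, no 20 nM CPT); pinned compounds; ≥48 hr at 37 °C; CellTiter-Glo luminescence as viability measure.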
RORgamma inh – ROR gamma (mouse) transcription inhibition; 5.4% of 310,000 active; Drosophila S2 Gal4-RORgamma UAS-luciferase reporter, 20 h; AID 2551; P51450; Potency, µM (titrated, usually from 53.6 µM), hits mostly inhibitors; note: nearly all actives have a fitted effect of over 60% in size
Target sequence (P51450 whole entry, looked up, the tested form may be a part): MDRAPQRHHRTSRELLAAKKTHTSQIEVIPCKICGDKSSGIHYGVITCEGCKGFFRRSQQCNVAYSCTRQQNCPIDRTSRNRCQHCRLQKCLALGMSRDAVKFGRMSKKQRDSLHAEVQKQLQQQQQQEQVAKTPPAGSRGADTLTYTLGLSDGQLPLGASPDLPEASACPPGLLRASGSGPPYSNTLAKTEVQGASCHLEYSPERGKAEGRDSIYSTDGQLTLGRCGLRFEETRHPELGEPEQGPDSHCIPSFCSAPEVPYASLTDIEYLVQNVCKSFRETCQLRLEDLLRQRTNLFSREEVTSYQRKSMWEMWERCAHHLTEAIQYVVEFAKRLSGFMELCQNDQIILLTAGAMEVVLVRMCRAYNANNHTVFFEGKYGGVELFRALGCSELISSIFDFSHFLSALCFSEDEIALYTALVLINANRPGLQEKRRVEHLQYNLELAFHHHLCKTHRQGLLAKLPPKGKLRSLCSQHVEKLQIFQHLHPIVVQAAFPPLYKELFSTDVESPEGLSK
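Drosophila Schneider cells stably carrying a metallothionein-driven Gal4 DBD–ROR gamma fusion and a UAS-Photinus luciferase reporter were exposed to compound for 1 hr, then induced with copper sulfate (700 uM final) for 20 hr at ambient temperature before luminescence reading.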
TDP1 cell CPT – DT40-hTDP1 cell growth loss with CPT; chicken DT40 Tdp1-/-;hTDP1 cells + 20 nM CPT, ATP luminescence, 48 h; Potency, µM (titrated, usually from 46.2 µM), actives largely listed as inhibitors; 12% of 420,000 active; AID 686979; note: nearly all actives have a fitted effect of over 55% in size
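Chicken DT40 Tdp1-/- cells complemented with human TDP1, 400 cells/well, exposed to compounds plus 20 nM camptothecin for at least 48 h at 37 C; viability read as ATP content by CellTiter-Glo luminescence.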
VP16 counter – inhibits Gal4-VP16 luciferase reporter, ROR gamma counter-screen | 3.5% of 310,000 active | Potency, µM (doses to about 53.6 µM), usual class: inhibitors | Drosophila S2 Gal4-VP16 UAS-luciferase, luminescence, 20 h;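 note: Gal4-VP16 expression switched on by copper sulfate through the metallothionein promoter; nearly all actives have a fitted effect of over 50% in size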
IL-1B inflam inh – inflammasome signaling inhibition, IL-1 beta readout; 4.7% of 360,000 active; activity change, % at 57.5 µM; THP-1 LPS/ATP IL-1B secretion, AlphaLISA, 16 h; active compounds read low; in the data active = activity change below about -50%; inconclusive = mostly about -30% to -49%
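THP-1 cells pretreated 1 hr with compounds (up to 57.5 uM final), then stimulated with LPS (250 ng/mL final) plus ATP (1.25 mM final); secreted IL-1B measured by AlphaLISA after 16 hr, decreased signal indicating inhibition.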
Hits are given with their value; – = inactive; ? = inconclusive; · = not tested or not shown; [ ] = dose if it differs, or a comment. Unless noted, calls come from the whole dose curve; as a rule, active = well fitted curve in the direction sought with a large enough effect; inconclusive = small, poorly fitted or top-dose-only effect, or another doubt; inactive = no such curve, though single readings can be large; an effect the other way counts as inactive or inconclusive.

SMILES | LDHA block | DT40 TDP1 no CPT | RORgamma inh | TDP1 cell CPT | VP16 counter | IL-1B inflam inh
Cc1ccccc1Cc1c(C)nc2c(C(=O)N3CCN(Cc4ccc5c(c4)OCO5)CC3)cnn2c1C | – | 18µM | · | ? | · | ?
CCOC(=O)c1c(C)[nH]c(CCC(=O)Nc2cc(Cl)ccc2OC)c1C | – | 20.6µM | · | 18.4µM | · | ·
COCCNC(=O)/C(C#N)=C/c1c(N2CCCCCC2)nc2c(C)cccn2c1=O | – | 14.6µM | – | ? | – | –
Cc1nc(-c2c(C(F)(F)F)noc2-c2ccc(O)cc2O)cs1 | – | ? | – | ? | – | –
CCCC1C(c2ccccc2)NC(c2ccccc2)CC1(O)Cc1ccccc1 (configuration not stated) | – | · | · | · | · | ·
O=C(Nc1nc2ccccc2s1)c1cccc(S(=O)(=O)N2CCc3ccccc32)c1 | – | 10.3µM | ? | – | – | –
O=C(C1CC1)N(Cc1ccc2c(c1)CN(S(=O)(=O)c1ccc(F)cc1)CCO2)c1ccccc1 | – | · | · | · | · | ·
CCCNc1nc(-c2ccc(NC(C)=O)cc2F)cs1 | – | · | · | · | · | ·
CO/N=C/C(=N\Nc1ccc(C)cc1)C(=O)c1ccc(OC)cc1 | – | 3.26µM | – | 4.11µM | – | –
CC1CN(C(=O)N2CCC(C(=O)NCc3ccccc3)CC2)c2ccccc2O1 (configuration not stated) | – | · | · | · | · | ·
CCn1cc(C(=O)NCCc2ccc(Cl)cc2)c(=O)c2ccc(C)nc21 | – | ? | – | – | – | –
CC(=O)c1ccc(N=Nc2ccc(N(C)C)cc2)cc1 | – | – | – | – | – | ?
COc1ccc(C(=O)Nc2nc3ccccc3s2)cc1OC | – | – | – | – | ? | -87.5
CC(=O)N(C)c1ccc(NC(=O)Nc2ccc(C)c(C)c2)cc1 | – | 18.4µM | – | ? | – | ?
CCCCc1c(-c2ccc(F)cc2)ncn1CCc1ccccc1OC | – | 21µM | · | ? | · | ?
CCCCC(=O)N(C)c1c(C)nc2ccc(C(=O)N3CCN(C(=O)c4ccco4)CC3)cn12 | – | – | · | – | · | -54.2
CC(=O)c1ccc2ccccc2c1OCc1ccccc1C#N | – | · | · | · | · | ·
Cc1cc(C)c2cc(C#N)c(NCCNC(=O)c3ccccc3)nc2c1 | – | ? | · | ? | · | –
O=C(N/N=C/c1c[nH]c2ccccc12)c1cc(-c2ccc3ccccc3c2)n[nH]1 | – | ? | ? | 3.66µM | ? | -98.9
COC/C=C/C1=CC2=CC(=O)C(C)(OC(=O)c3cnc4ccccc4n3)C(=O)C2=CN1c1ccccc1 (configuration not stated) | – | 16µM | – | ? | – | –
Cc1ccccc1CN1C(=O)c2ccccc2C1c1nnnn1-c1ccc2c(c1)OCCO2 (configuration not stated) | – | 4.1µM | · | 5.2µM | · | –
COc1ccc(Cl)cc1NC(=O)Nc1ccccc1C(N)=O | – | 8.2µM | – | 18µM | – | –
CCCOc1ccccc1N/C(=N\S(=O)(=O)c1ccc(C)cc1)Nc1nc(C)cc(C)n1 | – | 15µM | · | ? | · | –
COc1ccc(-c2nnc(NC(=O)c3ccc(S(=O)(=O)N(C)CC4CCCO4)cc3)o2)c(OC)c1 (configuration not stated) | – | ? | 0.708µM | ? | 1µM | –
CCN(CC)c1ccc(NC(=S)Nc2ccccc2)cc1 | – | · | · | · | · | ·
SMILES | LDHA block | DT40 TDP1 no CPT | RORgamma inh | TDP1 cell CPT | VP16 counter | IL-1B inflam inh
COc1ccc2[nH]c(=O)c(CN(Cc3cccs3)Cc3nnnn3C(C)(C)C)cc2c1 | – | 23.1µM | – | ? | –[0.365 µM] | –
N#Cc1c(SCc2ccc(Cl)cc2)sc(C(=O)c2ccccc2)c1N | – | ? | – | ? | – | –
O=C(NCC1CCCO1)c1ccc([N+](=O)[O-])s1 (configuration not stated) | – | 25.9µM | – | 13µM | – | –
Cc1cccc(NC(=O)CSc2nnc(CSc3nc(C)cc(C)n3)o2)c1 | – | – | – | – | – | –
Cc1cccc(NC(=O)CSc2nc(C3CC3)nc3ccccc23)c1 | – | ? | – | ? | – | –
Cc1cc2cc(CCNC(=O)C(=O)c3c[nH]c4ccccc34)c(=O)[nH]c2cc1C | – | 18µM | – | 15µM | – | -56
CCOC(=O)c1cc2c(=O)n3ccccc3nc2n(CC2CCCO2)c1=NC(=O)c1cccc(C)c1 (configuration not stated) | – | 5.8µM | · | 5.2µM | · | ·
CCCNC(=O)C(=O)NCCc1c[nH]c2ccccc12 | – | · | · | · | · | ·
CC(C)[C@H](NC(=O)c1c(F)cccc1F)C(=O)N1CCN(c2ccc(F)cc2)CC1 | – | 20.6µM | – | ? | – | –
Cc1ccccc1CC(=O)Nc1cc(C(C)(C)C)on1 | – | – | – | – | – | –
Cn1c(=O)[nH]c(=O)c2c1nc(Sc1nc3ccccc3[nH]1)n2CCCc1ccccc1 | – | · | · | · | · | ·
O=C(N/N=C/C(Br)=C/c1ccccc1)C(O)c1ccccc1 (configuration not stated) | – | 8.2µM | ? | 5.8µM | ? | –
CCOc1ccc(CNC2CC2)cc1 | – | · | · | · | · | ·
CCOc1ccc(NC(=S)Nc2ccc(C)c([N+](=O)[O-])c2)cc1 | – | ? | 14.1µM | – | ? | –
O=C1CC2(CCN(C(=O)c3ccc(Cl)cc3)CC2)Oc2ccccc21 | – | ? | · | – | · | –
CN(CC(=O)Nc1ccc(F)c(F)c1F)C(=O)C1CSC2(C)CCC(=O)N12 (configuration not stated) | – | – | · | – | · | –
CCc1nc2c(OCCn3cccc3)cccn2c1N(C)C(=O)c1cccs1 | – | – | · | ? | · | –
Cc1nc2ccccc2c(=O)n1/N=C/c1cccs1 | – | ? | – | ? | ? | –
CN(Cc1ccc(Cl)cc1)C(=O)c1cc(S(=O)(=O)N2CCOCC2)ccc1N1CCCC1 | – | ? | · | ? | · | –
Cc1cc(-c2ccccc2)c2c(n1)sc1c(O)cc(=O)[nH]c12 | – | – | – | – | – | –
Clc1ccc2c(c1)NC(c1ccncc1)=NC(c1cccs1)=N2 | – | ? | · | ? | · | ·
N#C/C(=C/c1ccc(O)cc1)c1nc(C2CC2)cs1 | – | · | · | · | · | ·
COC(=O)c1ccc(/C=C(/C#N)C(=O)Nc2cccc(OC)c2)cc1 | – | · | · | · | · | ·
COc1ccccc1OCC(=O)N(Cc1ccc(N(C)C)cc1)CC1CCCO1 (configuration not stated) | – | 15µM | · | 23µM | · | ·
CC(=O)Nc1ccc(/C=C/C(=O)c2ccc3c(c2)OCCO3)cc1 | – | ? | ? | ? | – | -102.4
Cn1c(O)c(C(C#N)=C2N=c3ccccc3=N2)c2ccccc21 | – | 11.6µM | – | 8.2µM | – | –
CC1=C(C(=O)N(C(C)C)C(C)C)CC(CC(=O)NCCc2ccccn2)C(=O)N1Cc1ccc(C(C)(C)C)cc1 (configuration not stated) | – | ? | · | 16µM | · | –
O=C(Nc1ccccc1)OCCN1CCN(Cc2ccccc2)CCC1=O | – | – | – | – | – | –
COc1ccc(OCCSc2nnc3sc4ccccc4n23)cc1 | – | ? | – | ? | – | -79
